Key:
ERK5 = test system: T1, ERK5
T1 construct: gene MAPK7

FAK = test system: T2, FAK
T2 construct: gene PTK2
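Further: kd values determined as follow-up on hits from a single-replicate KINOMEscan panel screen.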

**Q.** For Cc1ccc(Oc2ccc(Nc3ncnc4cc[nH]c34)cc2C)cn1, which Kd (ERBB2) is on record?
**A.** 6.5 nM

**Q.** What about the Kd (FLT1) of the same compound?
**A.** > 10000 nM

**Q.** For O=C(Nc1n[nH]c2nc(-c3ccccc3)c(Br)cc12)C1CC1 [SB-708998], which Kd (ERK5) is on record?
**A.** > 10000 nM

**Q.** O=C(NCc1cccs1)c1cc(C(=O)c2c(Cl)cccc2Cl)c[nH]1 [GW823670] was tested. Which Kd (FAK) did it give?
**A.** > 10000 nM

**Q.** For CCc1nc(-c2cccc(C)c2)c(-c2ccncc2)s1, which Kd (FAK) is on record?
**A.** > 10000 nM

**Q.** How did the Kd (FGFR1) turn out when FC(F)(F)c1ccc(-c2ncn(CCCN3CCOCC3)c2-c2ccncc2)cc1 [SB-217780] was run?
**A.** > 10000 nM

**Q.** With COc1cc(OC)cc(-c2cc3cnc(N)nc3nc2NC(=O)NC(C)(C)C)c1 as the compound, how does the Kd (FGFR1) read?
**A.** 66 nM

**Q.** And the Kd (FGFR2)?
**A.** 310 nM

**Q.** What about the Kd (FGFR3) of the same compound?
**A.** 110 nM

**Q.** Which Kd (FGFR4) does the source give for Nc1ncnc2c1ncn2-c1cccc(F)c1 [SKF-97560] here?
**A.** > 10000 nM

**Q.** Which Kd (FGFR4) does the source give for COc1ccc(Nc2nccc(N3CCC(NS(=O)(=O)c4ccc(NC(C)=O)cc4)C3)n2)cc1 (stereo not shown) [GSK1379729] here?
**A.** > 10000 nM

**Q.** What does the source list for COc1cc2nccc(Nc3ccc(OCc4ccc(NC(C)=O)cc4)cc3)c2cc1OC.Cl [GW440135]?
**A.** Kd (FLT1): 680 nM; Kd (FLT4): 480 nM

**Q.** With COc1ccc(-n2cnc3c(N)ncnc32)cc1 [SKF-97236] as the compound, how does the Kd (FLT3) read?
**A.** 120 nM

**Q.** How did the Kd (FLT3) turn out when Cl.NS(=O)(=O)c1cccc(Nc2cc(-c3ccc(F)cc3)n[nH]2)c1 [GW824645] was run?
**A.** 7.5 nM

**Q.** For Cc1cccc(-c2cc(-c3c[nH]nc3-c3ccccn3)ccn2)c1 [GW679395], which Kd (GAK) is on record?
**A.** 130 nM

**Q.** OCCCNc1nccc(-c2c(-c3cccc(C(F)(F)F)c3)nn3cc(C(F)(F)F)ccc23)n1 [GW630813] was tested. Which Kd (GRK1) did it give?
**A.** > 10000 nM

**Q.** How did the Kd (GRK4) turn out when CN1C(=O)C(Nc2cc(Cl)c(O)c(Cl)c2)=C(c2ccc(Cl)cc2)C1=O [SB-404321] was run?
**A.** > 10000 nM

**Q.** How did the Kd (GRK7) turn out when CCn1c(-c2ccoc2)nc2cnccc21 [SB-733887] was run?
**A.** > 10000 nM

**Q.** Which Kd (HIPK2) does the source give for Nc1n[nH]c2nnc(-c3ccccc3)c(-c3ccccc3)c12 [GW554060] here?
**A.** 410 nM

**Q.** Which Kd (HIPK4) does the source give for Cn1c(=O)c(F)c(Nc2ccc(I)cc2F)c2c(=O)n(OC[C@H](O)CO)cnc21 here?
**A.** > 10000 nM

**Q.** Which Kd (INSRR) does the source give for COc1cc2ncn(-c3cc(OCc4ccncc4)c(C(N)=O)s3)c2cc1OC [GSK336313] here?
**A.** > 10000 nM
